Only a selection was taken, and hits are over-represented in it overall.
Pf Dd2 inh = blocks in vitro growth of P. falciparum Dd2 | AID 1347417 | P. falciparum Dd2 growth, SYBR Green, 72 h | Potency, µM (series often up to 28.9 µM), usual class: inhibitors | 4.3% of 120,000 active; active means well fitted inhibition curve with a large enough effect; further: nearly all actives have a fitted effect of over 65% in size
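Infected erythrocytes (Dd2, 0.3% parasitemia, 2.5% hematocrit final) are added to compound in RPMI-1640/Albumax II medium, grown 72 h at 37C in low oxygen, then lysed with saponin/Triton-X containing SYBR Green and read by fluorescence.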
Hits are given with their value; . = inactive; [ ] = another dose, or the depositor's remark.

SMILES | Pf Dd2 inh
O=C(Cn1nc2n(c1=O)CCCCC2)Nc1ccc(Br)cc1 | .
COC[C@]1(O)CCN(C(=O)C2CCN(CC(N)=O)CC2)CC1(C)C | .
COc1ccccc1NC(=O)C(=O)c1cc(C)n(-c2cc(C)cc(C)c2)c1C | .
O=C(c1ccsc1)N1CCC2(CC1)CC(N(Cc1ccc(F)cc1)C1CC1)CCO2 (configuration not stated) | 8.9µM
C=CCN1CC2(CCC1=O)CCN(C(=O)[C@@H](O)Cc1ccccc1)CC2 | .
O=C(NCc1ccncc1)C1CCN(C(=O)c2ncn3c2COC(c2ccc(F)cc2)C3)CC1 (configuration not stated) | .
O=C(Nc1cccc(C(F)(F)F)c1)N[C@H]1CO[C@H]2[C@@H]1OC[C@H]2OC(=O)Nc1ccccc1 | .
COc1ccc(-c2ccc3ncc(Nc4ccnc(N5CCOCC5)c4)n3n2)cc1OC | .
Cc1noc(C)c1[S+](=O)([O-])N1CCC2(C1)C(=O)N(Cc1ccccc1)c1ccccc12 (configuration not stated) | .
CC(C)C(=O)N1Cc2ccccc2CC2(CCN(CC3CCNCC3)C2)C1 (configuration not stated) | .
O=C1NN=C(c2cccnc2)C12CCN([S+](=O)([O-])c1cccc(C(F)(F)F)c1)CC2 | .
Cc1ccccc1CSc1nc2cc(C(=O)NC3CCCC3)ccc2c(=O)n1Cc1ccccc1 | .
CCCCNC(=O)c1ccc2c(c1)N(C(=O)c1ccc(F)cc1)CC2 | .
Cc1ncoc1C(=O)N1CCCC(c2nnnn2C)C1 (configuration not stated) | .
COc1cccc(C(=O)N2C(C(=O)N3CCC(C(N)=O)CC3)COC23CCC(C)CC3)c1 (configuration not stated) | .
CCCOc1ccc(C2c3c(oc4ccccc4c3=O)C(=O)N2c2ccc(C)cn2)cc1OCC (configuration not stated) | .
O=C(NCc1cccc(Cl)c1)C1CCN(C(=O)c2ncn3c2COC(c2ccccc2)C3)CC1 (configuration not stated) | .
CC1=C[C@@H](CN2CCOCC2)[C@H](C(C)C)C[C@H]1Cc1nnc(-c2ccccc2)o1 | .
Cc1ccc(CNC(=O)[C@H]2CCC[C@H]2NC(=O)c2ccncc2)o1 | .
Cc1ccc(Cn2c(C3CCN(C(=O)c4cccs4)CC3)n[nH]c2=O)cc1 | .
CC1CCC(Nc2ncnc3onc(-c4ccc(Cl)cc4)c23)CC1 (configuration not stated) | 4.47µM
CC1=C[C@@H](CN(C)CCO)[C@H](C(C)C)C[C@H]1Cc1nnc(-c2ccc(C)cc2)o1 | 10µM
COCC(=O)N1CCCC(C(=O)N2CCC(OCc3ccccc3)CC2)C1 (configuration not stated) | .
CCCN1C(=O)CCc2cc(NC(=O)c3ccc(C)s3)ccc21 | .
CN1C(=O)C2(CCN(C(=O)C3CCCC3)CC2)c2ccccc21 | .
SMILES | Pf Dd2 inh
COC(=O)c1ccc(Cn2c(SCC(=O)Nc3ccc(F)cc3)nc3ccccc32)cc1 | .
O=C1NC2(CCOCC2)C(=O)N1CC(=O)N1CCCc2ccccc21 | .
c1cncc(-c2nc3ncccc3[nH]2)c1 | .
COCCN(CCOC)S(=O)(=O)c1ccc(C(=O)Nc2sc3c(c2C(N)=O)CCCC3)cc1 | .
Cc1ccc(S(=O)(=O)NC[C@H]2OC[C@@H](NCC(C)(C)C)[C@@H]2O)cc1 | .
COc1ccc(N2CCN(C(=O)CCS(=O)(=O)c3cc(Br)cc4c3N(C(=O)C3CC3)CC4)CC2)cc1 | 5.01µM
Cc1cnccc1CN(C)Cc1ccc2c(C)cc(=O)oc2c1 | .
Cc1csc(NC(=O)c2ccc3c(c2)OCCN(CCC(F)(F)F)C3)n1 | .
COc1ccc(C(=O)N2Cc3ccccc3CC23CCCN(C(=O)CN)C3)cc1 (configuration not stated) | .
Cc1nc(N2CCC(NC(=O)c3cccs3)CC2)cc(C(F)(F)F)n1 | 5µM
CCOC(=O)C1CCCN(C(=O)C2CCN(c3nnc(C)c4c(C)n(-c5ccccc5)nc34)CC2)C1 (configuration not stated) | 10µM
c1ccc(-c2ccc3ncc(Nc4ccc(N5CCOCC5)cc4)n3n2)cc1 | .
CCc1nc2c(c(-c3ccc(OC)cc3)n1)CN([S+](=O)([O-])c1cccc(OC)c1)CC2 | .
COc1ccc(CNC(=O)CCC2CCCN(C(=O)CN3CCOC3=O)C2)c(OC)c1 (configuration not stated) | .
C=CCn1nc(C)c(CN2CCC(Oc3ccccc3OC)(C(=O)O)CC2)c1C | .
COc1ccc(-c2cn3cccnc3n2)cc1NC(=O)c1ccccc1C(F)(F)F | .
CN1CCN(Cc2nc(C3(O)CCN(C(=O)Cc4ccccc4)CC3)cs2)CC1 | .
O=C1NCCCCCCN(C(=O)c2ccoc2)[C@H]2C[C@H](C(=O)N3CCN(c4ccccn4)CC3)C[C@@H]12 | .
Cc1ccc(C2=Nc3ccccc3N(CC(=O)NCc3ccccc3Cl)C(=O)C2)cc1C | 11µM
Cc1nn(-c2ccccn2)c(C)c1[C@@H]1C=C[C@@H](NC(=O)CCC(=O)O)C1 | .
Cc1cc(C)cc(Nc2cc(C(=O)NCCCN(C)C3CCCCC3)c3ccccc3n2)c1 | 6.3µM
COc1ccccc1-c1cc(-c2ccc(=O)[nH]c2)c2cncn2c1 | .
CCOc1ccc(NC(=O)c2nnn3cc(C)[nH]c(=O)c23)cc1 | 0.63µM
COc1ccc(-c2noc(-c3cccn3CC(=O)Nc3ccc(F)c(F)c3)n2)cc1F | 2.8µM
COc1cccc(CC(=O)N2CCC(c3noc(CO)n3)C2)c1 (configuration not stated) | .
SMILES | Pf Dd2 inh
CCOC(=O)C1=C(C)N=C2SC=C(CC(=O)N3CCCC3)N2C1c1ccc(Cl)cc1 (configuration not stated) | .
CCC1Oc2ccc(NC(=O)c3cccc(F)c3)cc2CN(Cc2ccccc2F)C1=O (configuration not stated) | .
CN(C)c1ccc(-c2ccnc(N[C@H]3CO[C@H]4[C@@H]3OC[C@H]4OC(=O)Nc3cccc(C(F)(F)F)c3)n2)cc1 | .
COc1ccc(-c2cc(N3CCC(NC(=O)c4ccc(Br)cc4)C3)n[nH]2)cc1 (configuration not stated) | .
CCc1ccccc1S(=O)(=O)N1CCC(n2cnnc2C(C)C)CC1 | .
CCOC(=O)C1=C(C)N=C2SC=C(CC(=O)NCC3CCCO3)N2C1c1ccc(Cl)cc1 (configuration not stated) | 2.2µM
O=C1NC2(CCN(Cc3cccc4ccccc34)CC2)Oc2ccccc21 | .
COCCOC1CCN(C(=O)c2cccs2)CC1 | .
CCc1ccccc1NC(=O)N(C)CC1CCOC1 (configuration not stated) | .
CC1=C[C@@H](CN2CCN(c3cnccn3)CC2)[C@H](C(C)C)C[C@H]1Cc1nnc(-c2ccc([N+](=O)[O-])cc2)o1 | .
CC(=O)N1CC2(Cc3ccccc31)CN(C(=O)C1CC1)C2 | .
Cc1cn2nc(C(=O)NCc3ccc(C(C)C)cc3)cc2c(=O)[nH]1 | .
Cc1ccc2c(c1)-c1c(c(C(=O)N3CCN(c4cc(C)ccc4C)CC3)nn1C)CS2 | 13µM
O=C(Nc1cccc(F)c1)N1CCc2nnc(C3CC3)n2CC1 | .
CCCC(=O)N1Cc2ccccc2CC2(CCN(CC)C2)C1 (configuration not stated) | .
Cc1cccc(C(=O)N2CCCCCCNC(=O)[C@@H]3CCCC[C@@H]32)c1 | .
COc1cccc(C(=O)N2CCC3(CC2)N=C(c2ccc(C)cc2)NO3)c1 | .
CCCc1noc(-c2cn(C3CCN(C(=O)c4ccc(OCC)cc4)CC3)nn2)n1 | .
CC(C)(C)C(=O)N1CCc2nc(-c3ccccc3)nc(-c3ccc(Cl)cc3)c2C1 | 5µM

From PubChem
